# Source: PubChem BioAssay (Tox21)
# Results filed as inconclusive are left out. Entries that show only a call come without a potency. Calls of active or inactive are those of the source. Calls follow the shape of the dose curve; as a rule, active = well fitted cell-killing curve with a large enough effect in the repeat runs; inconclusive = weak or mixed curves, or effect the other way; inactive = no such curve, though single readings can be large or run the other way.
# Experiment: qHTS assay to identify small molecule antagonists of the progesterone receptor (PR) signaling pathway - cell viability counter screen (AID 1346798); also: nearly all actives have a fitted effect of over 50% in size
# Conditions: PR-UAS-bla HEK293T viability, CellTiter-Glo luminescence, 16 h; series mostly up to 42.5 µM
# Summary of the method: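 HEK293T PR-UAS-bla, 2% charcoal-stripped FBS; 4 hr pre-plate; cpd + R5020, 16 h 37C; LiveBLAzer read first; then CellTiter-Glo 30 min RT, luminescence.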
row,SMILES,Potency
1,CC(=O)O[C@H]1CC[C@@]2(C)C(=CC[C@@H]3[C@@H]2CC[C@]2(C)C(C(C)=O)=CC[C@@H]32)C1,inactive
2,CCCCC(CC)COC(=O)COc1cc(Cl)c(Cl)cc1Cl (stereo not given),inactive
3,Clc1cccc(-c2cc(Cl)cc(Cl)c2)c1,inactive
4,CCCCCCCCCCCCOCCOS(=O)(=O)O,inactive
5,CN(C)CC[C@@H](c1ccc(Cl)cc1)c1ccccn1,inactive
6,CC/C=C\CCOC(=O)C(C)C,inactive
7,OCCN1CCN(CCO)CC1,inactive
8,O=C1N(c2ccccc2)c2ccccc2C1(Cc1ccncc1)Cc1ccncc1,inactive
9,COc1ccccc1OCC(O)COC(N)=O (stereo not given),inactive
10,CC(=O)N[C@@H](CC(C)C)C(=O)O,inactive
11,C[C@]12CCC(=O)C=C1CC[C@@H]1[C@@H]2CC[C@@]2(C)[C@H]1CC[C@]2(O)C(=O)CO,inactive
12,CCCC1CCC(=O)O1 (stereo not given),inactive
13,CC(C)S,inactive
14,COC(=O)C(C)O (stereo not given),inactive
15,CCOc1ccc(OCC)c(Cl)c1,inactive
16,Cc1nc(N)nc(N)c1-c1ccc(Cl)c(Cl)c1,inactive
17,c1ccc(CN(CC2=NCCN2)c2ccccc2)cc1,inactive
18,Cc1cc2nc(N)sc2cc1C,inactive
19,CCCCNc1cc(C(=O)O)cc(S(N)(=O)=O)c1Oc1ccccc1,inactive
20,NCCC(O)(P(=O)(O)O)P(=O)(O)O,inactive
21,CC(C)C[C@H](NC(=O)OCC1c2ccccc2-c2ccccc21)C(=O)O,inactive
22,C1CSCCS1,inactive
23,COC(C)CCO (stereo not given),inactive
24,O=C(Cl)c1cccc([N+](=O)[O-])c1,inactive
25,OC[C@H]1O[C@@H](O[C@H]2[C@H](O)[C@@H](O)[C@H](O)O[C@@H]2CO)[C@H](O)[C@@H](O)[C@H]1O,inactive
